Laboratory results published in PubChem BioAssay AID743314 (Broad Institute, 2014).
Potency and affinity values are given separately. Results filed as inconclusive are left out.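 Rule for the calls: active = fitted half-maximal concentration no higher than twice the top tested dose, in every repeat run; inconclusive = repeat runs disagree, poor fit, or flat partial inhibition; inactive = the rest.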

Each compound was assayed against Endoplasmic reticulum aminopeptidase 1 (Homo sapiens) (UniProt Q9NZ08) (assay: inhibition of human ERAP1 enzyme activity – biochemical, cherry-pick, set 2, plate reader, dose response (AID 743314;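 note: 0% = neutral control wells and -100% = L-leucinethiol positive control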)). Details: Recombinant ERAP1, Leu-AMC fluorescence, 60 min; series mostly up to 11 µM; activity change, negative = inhibition: at the top concentration.
Chain of Endoplasmic reticulum aminopeptidase 1 (Homo sapiens) (Q9NZ08 whole entry, looked up): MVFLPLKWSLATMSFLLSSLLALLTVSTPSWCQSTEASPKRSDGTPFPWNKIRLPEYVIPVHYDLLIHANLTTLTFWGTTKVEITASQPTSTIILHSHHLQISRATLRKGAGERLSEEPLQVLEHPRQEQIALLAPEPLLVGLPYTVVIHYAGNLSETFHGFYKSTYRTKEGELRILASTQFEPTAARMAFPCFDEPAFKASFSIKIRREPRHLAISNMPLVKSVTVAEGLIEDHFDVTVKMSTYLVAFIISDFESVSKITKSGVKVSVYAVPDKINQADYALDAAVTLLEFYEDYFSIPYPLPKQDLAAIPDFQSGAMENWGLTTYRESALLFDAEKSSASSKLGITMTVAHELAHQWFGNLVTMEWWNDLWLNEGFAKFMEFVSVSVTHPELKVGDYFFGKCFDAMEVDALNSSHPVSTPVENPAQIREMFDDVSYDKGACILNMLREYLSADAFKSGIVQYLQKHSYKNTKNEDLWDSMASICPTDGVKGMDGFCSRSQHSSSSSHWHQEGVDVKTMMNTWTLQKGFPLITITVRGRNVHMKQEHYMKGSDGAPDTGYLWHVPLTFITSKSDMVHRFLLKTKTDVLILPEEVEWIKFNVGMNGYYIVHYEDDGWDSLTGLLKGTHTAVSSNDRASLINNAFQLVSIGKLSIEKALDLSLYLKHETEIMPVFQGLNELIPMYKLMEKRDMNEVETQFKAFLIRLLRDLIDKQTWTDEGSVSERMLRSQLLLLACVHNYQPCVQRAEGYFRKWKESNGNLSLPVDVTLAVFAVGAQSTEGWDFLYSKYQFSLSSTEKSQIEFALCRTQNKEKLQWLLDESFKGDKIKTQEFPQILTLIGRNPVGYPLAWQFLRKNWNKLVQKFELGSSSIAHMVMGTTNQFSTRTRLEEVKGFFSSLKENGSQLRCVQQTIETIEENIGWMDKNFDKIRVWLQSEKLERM

Activity change, negative = inhibition, inactive:
CCCNC(=O)N1C[C@@H](C)[C@@H](OC)CN(C)C(=O)c2cc(NS(=O)(=O)CC(F)(F)F)ccc2OC[C@@H]1C 53.2%, C[C@H](CO)N1C[C@H](C)[C@@H](CN(C)S(=O)(=O)c2ccccc2)Oc2ccc(NC(=O)CCN3CCOCC3)cc2C1=O 17.7%, Cc1cc(C)n2nc(C(=O)N3CCN(c4ccc([N+](=O)[O-])cc4)CC3)nc2n1 -1.94%, COc1ccc(S(=O)(=O)N[C@@H]2C=C[C@H](CC(=O)NCc3ccccc3F)O[C@@H]2CO)cc1 20.6%, CCn1cnc2c1c(=O)n(CC(=O)NCC(F)(F)F)c(=O)n2Cc1ccccc1 -0.513%, O=C(CSc1nc2ccccc2c(=O)n1-c1ccccc1)NCC1CCCO1 (configuration not stated) -4.58%, COC(=O)[C@H]1[C@H](CO)[C@H]2Cn3c(ccc(C4=CCCC4)c3=O)[C@H]2N1C(=O)C1CC1 33.1%, CNc1cncc(-c2cccc(C(=O)N(C)C)c2)n1 -17.7%, COc1ccc(CN(C)C(=O)CCCNC(=O)c2ccc(Cl)cc2)cc1 -4.67%, C[C@@H]1CN([C@H](C)CO)S(=O)(=O)c2ccc(-c3ccccc3)cc2O[C@H]1CN(C)S(C)(=O)=O 40.4%, CN1CCN(S(=O)(=O)c2cccc(C(=O)N(C)CC(=O)Nc3ccc(F)c(F)c3F)c2)CC1 3.77%, C[C@H]1CCCCO[C@H](CN(C)C)[C@@H](C)CN([C@@H](C)CO)C(=O)c2cc(NS(=O)(=O)c3ccc(Cl)cc3)ccc2O1 9.96%
